Compound activity as filed in PubChem BioAssay.
IMPase Li inh – qHTS Assay for Identifying the Cell-Membrane Permeable IMPase Inhibitors: Potentiation with Lithium. CHO-M1 cells, IP1 TR-FRET (IP-One), carbachol + lithium. Potency, µM (titrated, usually from 59.4 µM), for inactives: at the highest dose activity, negative = IMPase inhibition, hits mostly inhibitors. 210,000 compounds, 0.35% hits;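 further: IP1 builds up when IMPase is blocked and the TR-FRET signal falls; potency means the concentration at half of the fitted maximal effect; plate controls were basal vehicle for no effect and high inhibitor control for full effect; nearly all actives have a fitted effect of over 50% in size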
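CHO cells stably expressing M1 receptor (2000/well) were cultured 16–30 h, then exposed to compounds with a small lithium addition for 30 min at 37C. IP1 was measured by TR-FRET competition; AC50 from Hill fits.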
IMPase cell inh – qHTS Assay for Identifying the Cell-Membrane Permeable IMPase Inhibitors; Inositol monophosphatase 1 (Rattus norvegicus), P97697; CHO-M1 cells, IP1 accumulation, HTRF TR-FRET ratio; inhibition (IP1 accumulation), % at 46.1 µM; 120,000 tested, under 10 active; AID 901, 2007; active means well fitted curve in the direction sought with a large enough effect in the signal ratio, not every such curve was filed as active; inconclusive means small, poorly fitted or top-dose-only effect, or a change in a side signal; inactive means no such curve, though single readings can be large or run the other way; the % refers to the signal ratio;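 further: cells stimulated with carbachol in lithium chloride buffer; plate controls were DMSO basal wells for no effect and reference inhibitor wells for full effect; higher means more IMPase inhibition seen as more IP1 and lower FRET ratio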
Target sequence (P97697 whole entry, looked up): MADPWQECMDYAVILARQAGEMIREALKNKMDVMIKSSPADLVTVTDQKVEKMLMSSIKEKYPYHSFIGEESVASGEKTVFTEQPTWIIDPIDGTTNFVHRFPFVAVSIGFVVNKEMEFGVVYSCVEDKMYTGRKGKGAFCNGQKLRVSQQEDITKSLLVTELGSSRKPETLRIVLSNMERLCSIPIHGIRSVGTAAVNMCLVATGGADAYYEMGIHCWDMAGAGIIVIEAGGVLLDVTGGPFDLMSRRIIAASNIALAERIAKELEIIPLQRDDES
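Measured: the HTRF emission ratio (665/620 nm) plus the 620 nm donor channel, each fitted to the Hill equation to give AC50. Cells were CHO-M1 given compounds up to 46 uM and a 30 min carbachol stimulation at 37C.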
PNC inhibitor – High Content Assay for Compounds that inhibit the Assembly of the Perinucleolar Compartment; activity change (PNC), negative = inhibition, % at 10 µM; 140,000 compounds, 3.1% hits; PC3M PTB-GFP, PNC prevalence imaging, 16 h; hits give low values;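 active means readout at or below -70, meaning at least 70% loss of cells showing the perinucleolar compartment, a nuclear body marking cancer cells; inconclusive means readout between -30 and a set limit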;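 further: plate controls were DMSO wells for no effect and camptothecin positive control wells for full effect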
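PC3M cells stably expressing PTB-GFP, 750–1000 cells/well, treated 16 h at 37 °C with compound (23 nl of library stock), in duplicate. After paraformaldehyde fixation and Hoechst stain, imaged at 20x; PNC prevalence scored by image analysis.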
ALOX12 inhib – qHTS Assay for Inhibitors of 12-hLO (12-human lipoxygenase); purified 12-hLO, xylenol orange hydroperoxide absorbance; Potency, µM (series often up to 57.1 µM), for inactives: top-dose activity change, negative = inhibition, most hits filed as inhibitors; 150,000 compounds, 0.12% hits; AID 1452, 2008; further: potency means the concentration at half of the fitted maximal effect; nearly all actives have a fitted effect of over 55% in size
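Purified human 12hLO (150 nM final) was preincubated with compounds for 15 min at room temperature in 25 mM Hepes pH 7.0, 0.01% Triton X-100, then reacted with 40 uM arachidonic acid for 30 min. Hydroperoxide was detected with ferrous iron/xylenol orange.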
HPGD block – qHTS Assay for Inhibitors of HPGD (15-Hydroxyprostaglandin Dehydrogenase); 15-hydroxyprostaglandin dehydrogenase [NAD(+)] (Homo sapiens), P15428; 150,000 compounds, 4.3% hits; Potency, µM, for inactives: top-dose activity change, negative = inhibition, usual class: inhibitors; purified HPGD, NADH fluorescence kinetic, PGE2 substrate; active means well fitted inhibition curve with a large enough effect, not every such curve was filed as active; inconclusive means small, poorly fitted or top-dose-only effect, or another doubt; inactive means no such curve, though single readings can be large or run the other way; further: potency means the concentration at half of the fitted maximal effect
Target sequence (P15428 whole entry, looked up): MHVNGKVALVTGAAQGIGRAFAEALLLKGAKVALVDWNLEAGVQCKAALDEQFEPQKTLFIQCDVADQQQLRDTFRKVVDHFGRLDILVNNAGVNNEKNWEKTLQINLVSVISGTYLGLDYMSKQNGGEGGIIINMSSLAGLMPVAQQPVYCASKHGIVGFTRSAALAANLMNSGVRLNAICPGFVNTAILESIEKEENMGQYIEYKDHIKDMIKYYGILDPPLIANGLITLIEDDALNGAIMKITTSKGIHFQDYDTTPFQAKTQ
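20 nM HPGD preincubated 15 min at room temperature with compound in 50 mM Tris-HCl pH 8, 0.01% Tween 20. Started with 1 mM NAD+ and 30 uM prostaglandin E2; NADH fluorescence (360/450 nm) read 5 times over 30-s intervals, last minus first.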
ALDH1A1 inh – qHTS Assay for Inhibitors of Aldehyde Dehydrogenase 1 (ALDH1A1); Aldehyde dehydrogenase 1A1 (Homo sapiens), P00352; Purified ALDH1A1, NADH fluorescence, propionaldehyde substrate; Potency, µM (titrated, usually from 75.3 µM), inactives show top-dose activity, negative = inhibition, actives largely listed as inhibitors; 220,000 compounds, 7.3% hits; active means well fitted inhibition curve with a large enough effect, not every such curve was filed as active; inconclusive means small, poorly fitted or top-dose-only effect, or another doubt; inactive means no such curve, though single readings can be large or run the other way;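 further: potency means the concentration at half of the fitted maximal effect; plate controls were no enzyme wells and a reference inhibitor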
The depositor's hits bear a star; ? = inconclusive; / = not tested or not shown; [ ] = another dose, or the depositor's remark. Most compounds without a hit are left out; they make up all but 11% or so of the library. Unless noted, the call rests on the fitted dose curve; in most records, active means well fitted curve in the direction sought with a large enough effect; inconclusive means small, poorly fitted or top-dose-only effect, or another doubt; inactive means no such curve, though single readings can be large; an effect the other way counts as inactive or inconclusive. Unless noted, on the % scale 0 is the no-effect control and ±100 the full control effect.

SMILES	IMPase Li inh	IMPase cell inh	PNC inhibitor	ALOX12 inhib	HPGD block	ALDH1A1 inh
O=C(Nc1nnc(Cc2ccc(Cl)cc2)s1)C1CCCO1 (centres undefined)	16.3%	/	/	/	/	14.1µM*
O=C(c1ccco1)N1CCC2(CC1)CCN(C(c1ccccc1)c1ccccc1)CC2	17.5%	/	/	1.4%	-1.8%	0.6%
O/N=C1/CCCSc2ccccc21	-11.7%[38.3 µM]	-0.5	-23.9	-6.0%	11.2µM*	13.8%
CCOC(=O)/C=C/C(=O)Nc1ccc(S(=O)(=O)N2CCCCCC2)cc1	2.0%	/	/	/	/	3.55µM*
c1ccc(Cc2nnc3sc(-c4ccncc4)nn23)cc1	14.7%[38.3 µM]	-4.1	?	0.8%	11.2µM*	7.94µM*
CCCCc1nc2ccccc2n1CC(=O)N(COCC)c1c(C)cccc1CC	/	-0.7	/	/	/	/
Cc1ccc(NC(=O)CCS(=O)(=O)c2cccc3nonc23)cc1	2.7%	/	/	/	/	?
O=C(O)CC(Cn1[nH]nnc1=S)c1ccccc1 (centres undefined)	-29.0%[38.3 µM]	1.6	?	-1.5%	-26.6%	10µM*
CC(C)Cn1c(O)c(N=NC(=O)c2cccc(S(=O)(=O)N3CCCCC3)c2)c2ccccc21	-1.0%	/	3.8	4.9%	-11.5%	3.55µM*
O=C(CN1CCOCC1)Nc1ccccc1Sc1ccccc1	3.2%	-1.8	6.6	-1.0%	-0.7%	-5.9%
Cc1ccc(NC(=O)CSC2=C(C#N)C(c3ccco3)C3=C(CC(C)(C)CC3=O)N2)cc1 (centres undefined)	16.4%[38.3 µM]	16.1	-25.2	-12.4%	-9.9%	12.6µM*
Cc1cc(C(=O)NCC(c2ccco2)N(C)C)no1 (centres undefined)	-0.8%	1.6	-92.8*	-0.5%	3.4%	0.7%
C/C=C/OC(=O)NC(c1ccccc1)[C@]1(C(C)=O)CCCC1=O (some centres undefined)	/	/	/	/	/	3.7%[13.5 µM]
CCCOc1ccc(N2C(=O)CC(SCCN)C2=O)cc1 (centres undefined)	14.0%[38.3 µM]	6.7	36.1	4.2%	-13.1%	0.224µM*
Cc1onc(-c2ccccc2Cl)c1C(=O)N1CCN(c2nc3ccccc3s2)CC1	3.5%[38.3 µM]	6.1	-112.6*	-5.9%	-16.2%	14.1µM*
c1ccc(-c2cnc(SCCN3CCOCC3)n2CC2CCCO2)cc1 (centres undefined)	1.7%	?	-17.8	-1.5%	-7.8%	10µM*
COCCN(C(=O)CCc1ccc(OC)cc1)c1nnc(-c2ccncc2)s1	7.1%	/	/	/	/	22.4µM*
Cc1ccc(-c2nc3ccccc3c(=O)n2NC(=O)c2cccs2)cc1	-0.7%	/	-10.8	-0.2%	-13.0%	?
Nc1nc2c(c(=O)[nH]1)CN(CCCN1CCOCC1)CN2	0.3%	/	/	5.7%[11.4 µM]	-10.7%	8.1%[13.5 µM]
CC(C)OC(=O)[C@@H]1CC[C@H](C)[C@@H](CCC[C@@H]2C[C@@H](O)C[C@H](CC#N)O2)O1	2.9%	/	/	/	1.6%	-7.9%
COc1ccc(-n2nc(C(=O)NCc3ccco3)c3ccccc3c2=O)cc1	?	-7.0	-83.9*	7.7%	?	?
CS(=O)(=O)N1CCC2(CCCN(Cc3cc(C(F)(F)F)cc(C(F)(F)F)c3)C2)CC1	20.8%	/	/	0.1%	-12.7%	-11.5%
C[C@@]12C[C@H](O)C3[C@H](CCC4=CC(=O)CC[C@]43C)[C@H]1CC[C@@H]2c1csc(N)n1 (some centres undefined)	13.6%	/	/	/	-3.2%	2µM*
Cc1cccc(CCn2c(=O)c3ccccc3n(Cc3ccccc3C)c2=O)c1	/	5.3	/	/	/	/
COc1cc(/C=N/N=C2/SCC(=O)N2c2ccc(O)cc2)ccc1O	-8.5%	/	/	/	/	-6.0%
